Drawing on ChEMBL document CHEMBL1157539, “Thousands of chemical starting points for antimalarial lead identification” (Nature, 2010), this text covers Inhibition for 32 compounds.

Common to all, as to type: functional
In test [1] the test system is Plasmodium falciparum. Briefly: GSK_TCMDC: Inhibition of Plasmodium falciparum 3D7 in whole red blood cells, using parasite LDH activity as an index of growth. Test compounds present at 2uM.
The subject of test [2] is Plasmodium falciparum. Briefly: GSK_TCMDC: Inhibition of Plasmodium falciparum Dd2 in whole red blood cells, using parasite LDH activity as an index of growth. Test compounds present at 2uM.
The subject of the next test is HepG2. Description: GSK_TCMDC: Percent inhibition of human HepG2 cell line. Test compounds present at 10uM.

The structures appear in SMILES notation.

Usually Inhibition stands for the change of the read-out against control, counted positive when it falls. A higher Inhibition goes with a strong effect.

Turning to `Cc1cc(NC(=O)c2ccc(S(=O)(=O)N(Cc3ccccc3)C(C)C)cc2)no1`, the Inhibition with Plasmodium falciparum [1] is given as 87%; in the test on Plasmodium falciparum [2] it was 67%; with HepG2, 0%.
Regarding `O=C(Nc1ccc(CN2CCN(S(=O)(=O)c3cccc(Cl)c3)CC2)cc1)c1cccs1.O=C(O)C(F)(F)F`, the Inhibition with Plasmodium falciparum [1] is given as 84%; in the test with Plasmodium falciparum [2], 41%; with HepG2, 9%.
For `COC(=O)C(NC(=O)NC1CCN(c2ccnc(Nc3ccc(F)cc3)n2)C1)c1ccccc1` (stereo unspecified), the values for the Inhibition with Plasmodium falciparum [1], in the test with Plasmodium falciparum [2] and with HepG2 were 87%, 8% and 11%, respectively.
`COCCNCc1ccc(-c2ccc3c(Nc4ccc(F)cc4Cl)ccnc3c2)o1`: the Inhibition with Plasmodium falciparum [1] stood at 100%; in the test with Plasmodium falciparum [2], 100%; with HepG2 it was 22%.
With `OC(CNc1ccnc(Nc2ccc(Cl)cc2)n1)c1cccc(C(F)(F)F)c1` (stereo unspecified), the values for the Inhibition with Plasmodium falciparum [1], in the test with Plasmodium falciparum [2] and in the test on HepG2 were 100%, 84% and 9%, respectively.
For the compound `Cl.O=C(Nc1ccc(SC(F)(F)F)cc1)Nc1ccnc2ccccc12`, the results for the Inhibition with Plasmodium falciparum [1], in the test with Plasmodium falciparum [2] and in the test with HepG2 were 95%, 42% and 26%, respectively.
Turning to `Cl.c1ccc(-c2ccc3c(Nc4ccc5[nH]ncc5c4)ccnc3c2)nc1`, the Inhibition turned out to be 100% in the test with Plasmodium falciparum [1], 99% with Plasmodium falciparum [2] and 99% with HepG2.
Turning to `O=C(Cc1cccc2ccccc12)N1CCc2cc3nccc(N4CCN5CCC[C@H]5C4)c3cc21`, the Inhibition in the test with Plasmodium falciparum [1] was 100%; in the test on Plasmodium falciparum [2], 99%; in the test on HepG2 it was 3%.
The matching figures for `Cc1cccc2nc(-c3cccc(-c4ccc(NC(=O)Nc5cccc(C#N)c5)cc4)c3)[nH]c12`: 100%, 91% and 50%.
`O=C(O)C(F)(F)F.Oc1ccc(CCNc2nc(NCCCOc3ccccc3-c3cccnc3)nc(N3CCNCC3)n2)cc1`: the Inhibition was 92% with Plasmodium falciparum [1], 1% with Plasmodium falciparum [2] and 10% with HepG2.
As for `CC(C)NCc1cccc(-c2cccc(NC(=O)c3cccc(Cl)c3)c2)c1.O=C(O)C(F)(F)F`, the Inhibition with Plasmodium falciparum [1] is reported as 98%; in the test with Plasmodium falciparum [2], 38%; in the test on HepG2 it was 36%.
On to `COC(=O)Nc1cc(C(F)(F)F)ccc1N1CCCC(NS(=O)(=O)c2ccc(C(C)(C)C)cc2)C1` (stereo unspecified), for which the Inhibition in the test with Plasmodium falciparum [1] is listed as 97%; with Plasmodium falciparum [2], 90%; with HepG2 it was 0%.
Consider `Cc1nnc2c(NC(=O)NC3CCCC3)cc3ccc(-c4cccc(CN(C)C)c4)cc3n12`, for which the Inhibition is 90% with Plasmodium falciparum [1], 25% in the test with Plasmodium falciparum [2] and 42% with HepG2.
The matching figures for `CCCCCCCNc1cc(C)nc2ccc(OC)cc12.Cl`: 100%, 100% and 30%.
Regarding `Cc1cccc(C(=O)N2CCN(Cc3cccc(NC(=O)c4ccco4)c3)CC2)c1.O=C(O)C(F)(F)F`, the values for the Inhibition with Plasmodium falciparum [1], in the test on Plasmodium falciparum [2] and with HepG2 were 94%, 79% and 7%, respectively.
As to `Cc1ccc(CON2C(N)=NC(N)=NC23CCCCC3)c2ccccc12.Cl`, the results for the Inhibition in the test on Plasmodium falciparum [1], with Plasmodium falciparum [2] and in the test on HepG2 were 98%, 56% and 57%, respectively.
As to `CC(C)CCNC(=N)Nc1ccc(OCCCOc2ccc(NC(=N)NCCC(C)C)cc2)cc1`, the Inhibition was determined as 100% in the test with Plasmodium falciparum [1], 95% in the test with Plasmodium falciparum [2] and 0% with HepG2.
For `COCCNCc1cccc(-c2cccc(CNC3CCN(Cc4ccccc4)CC3)c2)c1.O=C(O)C(F)(F)F` the same measures were 100%, 99% and 28%.
With `O=C(Nc1ccc2c(c1)CCC2)c1ccc(CN2CCCN(Cc3cccc(O)c3)CC2)cc1.O=C(O)C(F)(F)F`, the Inhibition in the test with Plasmodium falciparum [1] is reported as 88%; in the test on Plasmodium falciparum [2], 46%; in the test on HepG2 it was 45%.
Turning to `COc1ccc(-c2nonc2NC(=O)c2ccc(C(C)(C)C)cc2)cc1OC`, the Inhibition was found to be 99% in the test with Plasmodium falciparum [1], 73% in the test with Plasmodium falciparum [2] and 0% in the test with HepG2.
For the compound `CCCCCC(=O)N1CCOC(CCN2CCc3c(c4ccccc4n3C)C2)(c2ccc(Cl)c(Cl)c2)C1` (stereo unspecified), the Inhibition in the test with Plasmodium falciparum [1] is listed as 95%; in the test on Plasmodium falciparum [2] it was 80%; in the test on HepG2 it was 24%.
In the case of `O=C(Nc1ccc(Cl)cc1)c1cc(Cl)cc2nc(C(F)(F)F)[nH]c12`, the Inhibition in the test with Plasmodium falciparum [1] is 100%; with Plasmodium falciparum [2], 100%; in the test on HepG2, 87%.
Take `C=CCn1c(Sc2ccc(C#N)c([N+](=O)[O-])c2)nnc1-c1ccc(OC)cc1`: the Inhibition amounted to 96% in the test with Plasmodium falciparum [1], 74% in the test with Plasmodium falciparum [2] and 0% with HepG2.
The matching figures for `COc1ccc(-c2nc(NC(=O)CSc3ccc([N+](=O)[O-])cc3)sc2C)cc1`: 100%, 100% and 0%.
As to `CC(C)C[C@H](Nc1ccc(C#N)c2ccccc12)C(=O)NC(C)(C)C12CC3CC(CC(C3)C1)C2.O=C(O)C(F)(F)F`, the Inhibition in the test with Plasmodium falciparum [1] was found to be 96%; with Plasmodium falciparum [2] it was 30%; with HepG2, 19%.
As for `CN(C)CC1c2[nH]c3ccccc3c2CCN1C(=O)Nc1ccc(Cl)c(Cl)c1.Cl` (stereo unspecified), the Inhibition in the test on Plasmodium falciparum [1] is 90%; in the test with Plasmodium falciparum [2], 32%; in the test on HepG2, 99%.
Take `Cl.ON=C1CCc2cc(-c3[nH]c(-c4cccc(OCCNCc5ccc(F)cc5)c4)nc3-c3ccncc3)ccc21`: the Inhibition is listed as 89% in the test with Plasmodium falciparum [1], 69% with Plasmodium falciparum [2] and 76% with HepG2.
As for `CCCC1N=C(N)N=C(N)N1c1ccccc1.Cl` (stereo unspecified), the Inhibition was 93% in the test on Plasmodium falciparum [1], 0% with Plasmodium falciparum [2] and 0% in the test with HepG2.
In the case of `COc1cc(F)c2ncc(Cl)c(CCN3CCC(NCc4cc5c(cn4)OCCO5)CC3)c2c1.Cl`, the values for the Inhibition in the test on Plasmodium falciparum [1], in the test with Plasmodium falciparum [2] and in the test with HepG2 were 89%, 57% and 2%, respectively.
Consider `CO/C(=C\C=C\c1cc2cc(Cl)c(Cl)cc2[nH]1)C(=O)NC1CC(C)N(C)C(C)C1` (stereo unspecified), for which the Inhibition stood at 97% with Plasmodium falciparum [1], 57% in the test on Plasmodium falciparum [2] and 64% in the test with HepG2.
On to `Nc1ncc(-c2ccc(F)cc2)cc1-c1nc2ccc(Cl)cc2[nH]1`, for which the Inhibition is on record as 99% in the test on Plasmodium falciparum [1], 44% with Plasmodium falciparum [2] and 45% in the test on HepG2.
The matching figures for `CCOc1ccc(-c2nonc2NC(=O)c2ccccc2)cc1OCC`: 99%, 100% and 6%.
